Data as given in PubChem BioAssay.
Calls of active or inactive are those of the source.

How the values were obtained:
[1] = binders of probe aFSTL3 on microarray, primary screen, stem cell growth factor project, biochemical, small-molecule microarray, fluorescence 635/667 (AID 1064); details: higher = more signal;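 further: measures binding of the biotinylated anti-FSTL3 antibody to printed compounds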
[2] = binders from COS7 lysate, DM2A8 probe, primary screen, torsin A project, cell lysate, small-molecule microarray, fluorescence 635/667 (AID 1065); details: higher = more signal, COS7 lysate expressing mutant human TOR1A
[3] = binders of probe aFGF2 on microarray, primary screen, stem cell growth factor project, biochemical, small-molecule microarray, fluorescence 635/667 (AID 1067); details: higher = more signal;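 further: measures binding of biotinylated aFGF2 protein to printed compounds on slides; z-score merges feature fluorescence and signal-to-noise across triplicate slides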
[4] = binders of probe aFGF10 on microarray, primary screen, stem cell growth factor project, biochemical, small-molecule microarray, fluorescence 635/667 (AID 1071); details: higher = more signal;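 further: score merges 667 nm spot intensity and signal to noise from triplicate slides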
[5] = target: Neurogenic locus notch homolog protein 2 (Homo sapiens) (UniProt Q04721); assay: Notch2 binders on small-molecule microarrays, primary screen, biochemical, small-molecule microarray, 635 nm fluorescence, stem cell growth factors (AID 1073); details: Notch2 binding, higher = more signal
Neurogenic locus notch homolog protein 2 (Homo sapiens), sequence (Q04721 whole entry, looked up, canonical isoform): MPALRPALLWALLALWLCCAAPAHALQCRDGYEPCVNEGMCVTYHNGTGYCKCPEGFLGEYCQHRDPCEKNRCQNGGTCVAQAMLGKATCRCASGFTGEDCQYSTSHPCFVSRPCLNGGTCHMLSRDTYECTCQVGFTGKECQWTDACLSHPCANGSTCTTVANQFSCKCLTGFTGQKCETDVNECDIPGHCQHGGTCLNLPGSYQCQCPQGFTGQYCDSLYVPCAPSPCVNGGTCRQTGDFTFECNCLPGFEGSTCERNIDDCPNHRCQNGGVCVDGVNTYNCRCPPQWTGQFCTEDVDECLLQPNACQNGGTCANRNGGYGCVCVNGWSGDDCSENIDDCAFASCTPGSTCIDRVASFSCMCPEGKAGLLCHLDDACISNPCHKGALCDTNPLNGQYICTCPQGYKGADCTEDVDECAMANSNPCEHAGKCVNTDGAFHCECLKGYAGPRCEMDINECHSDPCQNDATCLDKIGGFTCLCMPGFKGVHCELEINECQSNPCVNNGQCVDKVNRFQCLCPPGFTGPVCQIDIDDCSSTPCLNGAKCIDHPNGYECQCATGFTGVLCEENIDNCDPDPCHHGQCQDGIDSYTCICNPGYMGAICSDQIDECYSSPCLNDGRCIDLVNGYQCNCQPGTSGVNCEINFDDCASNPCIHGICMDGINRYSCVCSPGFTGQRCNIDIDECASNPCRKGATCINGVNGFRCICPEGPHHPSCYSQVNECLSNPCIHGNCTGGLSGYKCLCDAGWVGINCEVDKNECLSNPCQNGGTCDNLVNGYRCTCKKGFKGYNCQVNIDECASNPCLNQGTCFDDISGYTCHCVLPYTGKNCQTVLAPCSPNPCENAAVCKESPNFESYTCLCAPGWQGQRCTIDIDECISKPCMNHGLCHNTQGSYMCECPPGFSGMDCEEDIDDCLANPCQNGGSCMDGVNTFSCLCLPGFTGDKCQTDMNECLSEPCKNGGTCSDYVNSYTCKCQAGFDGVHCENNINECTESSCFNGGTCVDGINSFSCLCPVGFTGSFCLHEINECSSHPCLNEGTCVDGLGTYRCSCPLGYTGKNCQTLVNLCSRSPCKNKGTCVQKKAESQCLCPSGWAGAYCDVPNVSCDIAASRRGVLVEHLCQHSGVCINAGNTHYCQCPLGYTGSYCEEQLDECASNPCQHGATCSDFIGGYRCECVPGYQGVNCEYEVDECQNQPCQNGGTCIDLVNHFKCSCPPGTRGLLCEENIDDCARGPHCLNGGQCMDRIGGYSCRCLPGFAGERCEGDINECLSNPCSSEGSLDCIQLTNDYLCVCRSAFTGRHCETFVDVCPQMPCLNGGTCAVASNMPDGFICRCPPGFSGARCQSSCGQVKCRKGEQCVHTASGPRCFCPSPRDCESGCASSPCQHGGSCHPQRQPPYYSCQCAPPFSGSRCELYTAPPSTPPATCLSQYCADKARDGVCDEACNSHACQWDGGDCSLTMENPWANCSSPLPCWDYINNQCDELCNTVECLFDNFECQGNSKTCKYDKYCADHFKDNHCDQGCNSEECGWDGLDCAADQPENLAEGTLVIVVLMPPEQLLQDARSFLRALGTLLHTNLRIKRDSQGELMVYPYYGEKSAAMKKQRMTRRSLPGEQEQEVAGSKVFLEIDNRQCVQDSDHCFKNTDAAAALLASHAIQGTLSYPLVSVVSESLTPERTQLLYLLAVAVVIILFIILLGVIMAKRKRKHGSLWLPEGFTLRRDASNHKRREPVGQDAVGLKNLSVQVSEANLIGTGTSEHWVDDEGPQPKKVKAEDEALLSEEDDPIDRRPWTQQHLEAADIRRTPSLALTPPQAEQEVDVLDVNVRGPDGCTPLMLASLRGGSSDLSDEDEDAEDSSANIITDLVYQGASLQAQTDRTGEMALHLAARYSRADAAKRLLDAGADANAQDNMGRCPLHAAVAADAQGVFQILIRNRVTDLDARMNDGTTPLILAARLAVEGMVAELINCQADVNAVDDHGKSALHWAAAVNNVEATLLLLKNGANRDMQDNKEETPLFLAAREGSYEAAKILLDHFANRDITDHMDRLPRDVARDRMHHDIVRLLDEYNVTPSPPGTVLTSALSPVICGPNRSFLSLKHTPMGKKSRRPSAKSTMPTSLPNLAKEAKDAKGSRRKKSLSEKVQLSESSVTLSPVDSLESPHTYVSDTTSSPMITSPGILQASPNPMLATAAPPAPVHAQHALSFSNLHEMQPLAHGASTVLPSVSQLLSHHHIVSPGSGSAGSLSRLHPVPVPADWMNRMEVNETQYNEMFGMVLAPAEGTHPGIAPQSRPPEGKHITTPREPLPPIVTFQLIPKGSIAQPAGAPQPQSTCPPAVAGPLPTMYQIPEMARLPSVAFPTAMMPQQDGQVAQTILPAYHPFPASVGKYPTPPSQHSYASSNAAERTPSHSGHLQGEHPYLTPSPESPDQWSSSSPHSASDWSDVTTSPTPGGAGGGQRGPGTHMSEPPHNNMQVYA

[6] = target: Pro-neuregulin-1, membrane-bound isoform (Homo sapiens) (UniProt Q02297); assay: NRG1 binders on small-molecule microarrays, primary screen, psychiatric disease protein project, biochemical, small-molecule microarray, fluorescence 635/667 (AID 1075); details: NRG1 binding, 635 nm fluorescence, higher = more signal;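 further: score combines 667 nm spot fluorescence with signal to noise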
Pro-neuregulin-1, membrane-bound isoform (Homo sapiens), sequence (Q02297 whole entry, looked up, the tested form may be a part, canonical isoform): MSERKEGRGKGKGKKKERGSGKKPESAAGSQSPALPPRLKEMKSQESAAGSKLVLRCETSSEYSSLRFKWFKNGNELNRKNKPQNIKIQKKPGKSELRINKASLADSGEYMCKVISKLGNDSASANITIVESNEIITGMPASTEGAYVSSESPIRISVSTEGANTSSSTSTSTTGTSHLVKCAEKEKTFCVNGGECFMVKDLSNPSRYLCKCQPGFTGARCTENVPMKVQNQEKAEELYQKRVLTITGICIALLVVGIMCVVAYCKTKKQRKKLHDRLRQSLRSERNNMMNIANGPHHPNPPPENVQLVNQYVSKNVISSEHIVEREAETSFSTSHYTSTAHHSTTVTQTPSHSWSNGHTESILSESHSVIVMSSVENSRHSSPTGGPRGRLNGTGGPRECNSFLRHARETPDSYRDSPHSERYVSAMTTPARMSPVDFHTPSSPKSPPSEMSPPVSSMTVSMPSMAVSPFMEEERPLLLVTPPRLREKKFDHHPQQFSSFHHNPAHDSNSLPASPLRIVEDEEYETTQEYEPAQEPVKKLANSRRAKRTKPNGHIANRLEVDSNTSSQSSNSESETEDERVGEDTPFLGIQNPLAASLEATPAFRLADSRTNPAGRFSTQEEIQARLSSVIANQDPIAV

[7] = system: Neuregulin-1 EGF-like domain; assay: binders of neuregulin-1 EGF-like domain, primary screen, biochemical, small-molecule microarray, 635 nm fluorescence (AID 1081); details: small-molecule microarray binding, higher = more signal;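 further: binding of the protein to compounds printed on small-molecule microarray slides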
[8] = FRG1 promoter luciferase signal modulators, primary screen, FRG1 inhibition for FSHD, cell-based, C2C12 myotubes, firefly/Renilla luciferase, luminescence (AID 1084); details: higher = more signal, called active from +8 up or from −8 down
[9] = binders of probe aFST on microarray, primary screen, stem cell growth factor project, biochemical, small-molecule microarray, fluorescence 635/667 (AID 1086); details: higher = more signal;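 further: score merges 667 nm fluorescence with signal-to-noise of each printed compound spot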
[10] = binders of probe aHhip on microarray, primary screen, stem cell growth factor project, biochemical, small-molecule microarray, fluorescence 635/667 (AID 1087); details: higher = more signal;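 further: score merges spot fluorescence at 667nm with spot signal to noise ratio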

SMILES | composite z-score [1] | composite z-score [2] | composite z-score [3] | composite z-score [4] | composite z-score [5] | composite z-score [6] | composite z-score [7] | z-score [8] | composite z-score [9] | composite z-score [10]
O=C1[C@@H]2[C@@H](CC(COc3ccccc3)=C([C@H](O)CCc3ccccc3)[C@@H]2CO)C(=O)N1Cc1ccccc1 | -0.379 | 0.364 | -0.187 | 0.0395 | 0.719 | 0.433 | 1.01 | -0.643 (inactive) | 0.391 | 0.0176
CC1=C([C@H](O)CCc2ccccc2)[C@H](CO)n2c(=O)n(-c3ccccc3)c(=O)n2C1 | -0.312 | -0.322 | -0.159 | 0.0052 | -0.371 | -0.355 | -0.56 | -0.973 (inactive) | -0.429 | -0.236
C=CC[C@@]12N=C(c3ccc(OCCCO)cc3)O[C@@H]1c1ccccc1N(CCC)C2=O | 0.953 | -0.0868 | 0.0528 | 0.288 | 0.381 | 0.984 | 1.21 | 2.39 (inactive) | 0.298 | -0.0645
C=C(CCCC)/C(=C/C[C@@H](OC(C)=O)c1ccc(CO)o1)c1cnc2ccccc2c1 | -0.593 | 0.361 | -0.0744 | 1.14 | 1.31 | 1.31 | 1.28 | -0.16 (inactive) | 0.128 | -0.179
COc1ccc(C(=O)Nc2cccc(CN3C(=O)[C@]4(O[C@H](CC(=O)N5Cc6ccccc6C[C@H]5CO)[C@@H]([Si](C)(C)c5ccc(OC)cc5)[C@@H]4C)c4ccccc43)c2)cc1 | -0.24 | 0.822 | -0.159 | 0.426 | 0.424 | 0.466 | 0.762 | -1.66 (inactive) | 0.208 | -0.211
CCOc1cc(C(O)C2C=CC3C(=O)N(c4ccccc4)C(=O)C3N2Nc2ccccc2F)ccc1O (stereo not given) | 2.51 | 0.112 | 0.252 | 0.334 | 0.935 | 2.06 | 1.37 | 0.118 (inactive) | 1.51 | 0.02
COCCCNC(=O)[C@@]1(CCC(=O)OC(C)(C)C)COC(c2ccc(OCCCO)cc2)=N1 | -0.0885 | 0.355 | -0.0659 | 0.611 | 0.844 | 1.63 | 1.21 | -0.604 (inactive) | 0.579 | -0.12
NC(=O)N1C(=O)C2C(C1=O)C1C=C(CCCO)C2C(c2ccc(CN3CCCC3)cc2)N1Cc1sc2ccccc2c1Cl (stereo not given) | -0.161 | 0.224 | -0.0867 | 0.0718 | 0.0517 | 0.0965 | 0.834 | -0.824 (inactive) | -0.835 | -0.323
COc1ccccc1CN1C(=O)c2ccccc2[C@](Cc2ccccc2I)(C(=O)NCC(C)C)[C@@H]1c1ccc(CO)cc1 | 1.21 | 0.204 | -0.0049 | -0.452 | -0.396 | 1.2 | 1.15 | -2.55 (inactive) | 0.0126 | 0.142
C[C@]1(C(=O)O)c2ccccc2C(=O)N(Cc2cc(F)cc(C(F)(F)F)c2)[C@H]1c1ccc(CO)cc1 | -0.25 | -0.205 | -0.0887 | 0.0859 | 0.361 | 0.233 | 0.936 | -0.163 (inactive) | 0.436 | -0.268
COc1cc(OC)c(C(O)C2C=CC3C(=O)N(c4ccccc4)C(=O)C3N2Nc2ccc(C(C)C)cc2)cc1Br (stereo not given) | 0.108 | -0.0919 | 0.0559 | 0.774 | 1.44 | 1.4 | 1.28 | -2.19 (inactive) | 1.2 | -0.0994
COc1ccc(CCNC(=O)[C@@H]2c3ccccc3C(=O)N(Cc3ccccc3OC)[C@H]2c2ccc(CO)cc2)cc1 | -0.26 | 0.678 | 0.0021 | 0.131 | 1.03 | 1.29 | 1.31 | -2.5 (inactive) | 0.428 | -0.266
CN(C)CCCNC(=O)[C@@]1(C)c2ccccc2C(=O)N(Cc2ccc(OC(F)(F)F)cc2)[C@H]1c1ccc(CO)cc1 | 0.462 | -0.674 | -0.0587 | -0.959 | -0.538 | 1.35 | 0.161 | -2.46 (inactive) | -0.329 | -0.435
C=CCOC(=O)[C@@H]1[C@H]2C(=O)O[C@H](c3ccccc3)[C@H](c3ccccc3)N2[C@H](c2ccc(OCCOC(=O)[C@H]3C[C@H]4C(=O)NCC(=O)N4[C@H]3c3cccc(OCCO)c3)cc2)[C@@]12C(=O)Nc1ccc(I)cc12 | -0.0708 | 0.727 | -0.0383 | -0.0265 | 0.593 | 1.16 | 1.23 | 0.779 (inactive) | 0.275 | -0.0296
COC(=O)[C@@]1(Cc2ccccc2)[C@H]2c3cc(C(=O)N(C)C)n(Cc4ccc(C(F)(F)F)nc4)c3C[C@H]2CN1C(=O)c1ccccc1 | 0.261 | 0.0724 | 0.233 | 0.699 | 1.67 | 1.9 | 1.48 | 0.0597 (inactive) | 1.74 | -0.126
C=C(C)[C@@H]1CC=C(C(O)C2C=CC3C(=O)N(C)C(=O)C3N2Nc2ccc([N+](=O)[O-])cc2[N+](=O)[O-])CC1 (stereo not given in full) | 0.661 | 0.294 | -0.144 | 0.431 | 1.68 | 1.74 | 1.36 | 0.404 (inactive) | 1.46 | -0.0003

SMILES | composite z-score [1] | composite z-score [2] | composite z-score [3] | composite z-score [4] | composite z-score [5] | composite z-score [6] | composite z-score [7] | z-score [8] | composite z-score [9] | composite z-score [10]
COc1ccc(C(=O)Nc2cccc(CN3C(=O)[C@@]4(O[C@@H](CC(=O)N5CCC[C@H]5CO)[C@H]([Si](C)(C)c5ccc(OC)cc5)[C@H]4C)c4ccccc43)c2)cc1 | -0.226 | 0.484 | -0.0625 | 0.0314 | 0.518 | 1.39 | 1.13 | -3.85 (inactive) | -0.0084 | -0.261
O=C1C[C@]2(c3ccc([N+](=O)[O-])cc3)C(=O)N(C3CC3)c3cc(CO)ccc3[C@H]2N1C1CCCCC1 | -0.351 | -0.124 | -0.164 | 0.097 | -0.0343 | -0.123 | -0.0608 | 0.413 (inactive) | -0.0927 | -0.236
O=C1c2ccccc2[C@@]2(Cc3ccccc3N(Cc3ccccc3)C2=O)[C@H](c2ccc(CO)cc2)N1Cc1ccccc1Cl | 0.209 | -0.337 | -0.0934 | -0.127 | -1.04 | -0.579 | -1.13 | 1.13 (inactive) | -0.164 | -0.0541
CC(C)=CCCC(C)=CC(O)C1C=CC2C(=O)NC(=O)C2N1Nc1ccccn1 (stereo not given) | -0.631 | 1.6 | 0.059 | 1.16 | 1.57 | 0.966 | 1.23 | -0.385 (inactive) | 1.21 | -0.109
COc1ccc([Si](C)(C)[C@@H]2[C@@H](CC(=O)N(CCO)Cc3ccccc3)O[C@]3(C(=O)N(Cc4ccc(N5C(=O)c6cccc7cccc5c67)cc4)c4ccccc43)[C@H]2C)cc1 | -0.0031 | 0.407 | -0.0876 | 0.181 | 0.494 | 0.933 | 0.956 | -1.76 (inactive) | -0.0542 | -0.353
COCCOC(=O)N1C(=O)[C@@]2(c3cc(C#CCC(C(=O)OC)C(=O)OC)ccc31)[C@H](c1ccc(O)cc1)N1[C@H](c3ccccc3)[C@H](c3ccccc3)OC(=O)[C@H]1[C@@H]2C(=O)Nc1nc2ccccc2s1 | -0.0882 | 1.39 | 0.0001 | 0.785 | 1.27 | 1.12 | 1.27 | 0.909 (inactive) | 0.606 | 0.382
CN(C)CCCNC(=O)[C@@]1(Cc2ccccc2I)c2ccccc2C(=O)N(C2CCCCC2)[C@H]1c1ccc(CO)cc1 | 1.13 | 1.02 | 0.0676 | 0.293 | 1.24 | 0.418 | 1.26 | -3.32 (inactive) | 0.68 | 0.214
NC(=O)N1C(=O)C2C(C1=O)C1C=C(CCCO)C2C(c2ccc(CN3CCCC3)cc2)N1Cc1cc2c(cc1Br)OCO2 (stereo not given) | 0.117 | 0.19 | -0.0909 | -0.0906 | -0.362 | -0.311 | 0.626 | -0.905 (inactive) | -0.369 | -0.476
COc1ccc([Si](C)(C)[C@H]2[C@H](CCO)O[C@@]3(C(=O)N(Cc4cccc(N(C=O)c5ccccc5)c4)c4ccccc43)[C@@H]2C)cc1 | -0.364 | 0.35 | 0.0155 | 1.09 | 1.14 | 0.97 | 1.08 | -0.837 (inactive) | 0.638 | -0.236
C=C(COC)C(=O)CC[C@@H](OC(=O)c1ccccc1-c1ccccc1C(=O)O)c1ccc(OCCO)cc1 | -0.209 | 0.487 | -0.132 | -0.252 | -0.638 | -0.335 | 0.685 | 2.6 (inactive) | -0.0463 | -0.0994
[N-]=[N+]=Nc1ccccc1C[C@@]1(C(=O)NCc2ccccc2)N=C(c2ccc(OCCCO)cc2)O[C@@H]1c1ccccc1N=[N+]=[N-] | 0.581 | 0.504 | 0.0678 | 1.04 | 1.09 | 0.966 | 1.06 | -1.24 (inactive) | 0.602 | -0.175
C#CCN1[C@@H](Cc2ccccc2)C(=O)O[C@H](Cc2ccccc2)[C@@H]1/C=C/C1CC1 | -0.733 | 0.819 | -0.0807 | 0.289 | -0.271 | -0.151 | 0.86 | -3.46 (inactive) | 0.426 | 0.198
COC(=O)[C@@]1(Cc2ccccc2)[C@H]2c3cc(C(=O)N(C)C)n(Cc4ccc(S(C)(=O)=O)cc4)c3C[C@H]2CN1C(=O)c1ccccc1 | 0.442 | 0.198 | 0.431 | 0.443 | 1.48 | 2.03 | 1.22 | 2.39 (inactive) | 0.744 | -0.118
Cc1ccc(C(C)CC(O)C2C=CC3C(=O)N(C)C(=O)C3N2Nc2ccccc2)o1 (stereo not given) | -0.138 | 0.0897 | 0.0876 | 0.75 | 1.44 | 0.812 | 1.09 | 0.651 (inactive) | 1.44 | -0.0994
O=C(NCCN1CCOCC1)[C@@H]1c2ccccc2C(=O)N(Cc2ccccc2C(F)(F)F)[C@H]1c1ccc(CO)cc1 | -1.15 | -0.438 | -0.319 | -0.613 | -1.2 | 0.875 | -0.755 | -1.79 (inactive) | 0.48 | -0.504
CO[C@H]1O[C@H](CO)[C@@H](OC(=O)Nc2ccc3c(c2)OCO3)[C@H](OC(=O)Nc2ccccc2-c2ccccc2)[C@H]1OC(=O)Nc1ccccc1-c1ccccc1 | 0.22 | 0.873 | 0.007 | 1.26 | 1.44 | 0.96 | 1.18 | 0.124 (inactive) | 0.189 | 0.0749
